Holding throughout (design): scale not given: direction of the effect not stated beside the values
For experiment [1], the target named is Protein translocase subunit SecA (Escherichia coli (strain K12)) (UniProt P10408). The experiment in a line: Assay to Identify E. coli SecA ATPase Inhibitors. As to conditions: 30 µM. Format: functional.
The target in experiment [2] is T1, Ubiquitin-activating enzyme e1, putative (Leishmania donovani (strain BPK282A1)) (UniProt E9BSI1).
T1 sequence (whole entry): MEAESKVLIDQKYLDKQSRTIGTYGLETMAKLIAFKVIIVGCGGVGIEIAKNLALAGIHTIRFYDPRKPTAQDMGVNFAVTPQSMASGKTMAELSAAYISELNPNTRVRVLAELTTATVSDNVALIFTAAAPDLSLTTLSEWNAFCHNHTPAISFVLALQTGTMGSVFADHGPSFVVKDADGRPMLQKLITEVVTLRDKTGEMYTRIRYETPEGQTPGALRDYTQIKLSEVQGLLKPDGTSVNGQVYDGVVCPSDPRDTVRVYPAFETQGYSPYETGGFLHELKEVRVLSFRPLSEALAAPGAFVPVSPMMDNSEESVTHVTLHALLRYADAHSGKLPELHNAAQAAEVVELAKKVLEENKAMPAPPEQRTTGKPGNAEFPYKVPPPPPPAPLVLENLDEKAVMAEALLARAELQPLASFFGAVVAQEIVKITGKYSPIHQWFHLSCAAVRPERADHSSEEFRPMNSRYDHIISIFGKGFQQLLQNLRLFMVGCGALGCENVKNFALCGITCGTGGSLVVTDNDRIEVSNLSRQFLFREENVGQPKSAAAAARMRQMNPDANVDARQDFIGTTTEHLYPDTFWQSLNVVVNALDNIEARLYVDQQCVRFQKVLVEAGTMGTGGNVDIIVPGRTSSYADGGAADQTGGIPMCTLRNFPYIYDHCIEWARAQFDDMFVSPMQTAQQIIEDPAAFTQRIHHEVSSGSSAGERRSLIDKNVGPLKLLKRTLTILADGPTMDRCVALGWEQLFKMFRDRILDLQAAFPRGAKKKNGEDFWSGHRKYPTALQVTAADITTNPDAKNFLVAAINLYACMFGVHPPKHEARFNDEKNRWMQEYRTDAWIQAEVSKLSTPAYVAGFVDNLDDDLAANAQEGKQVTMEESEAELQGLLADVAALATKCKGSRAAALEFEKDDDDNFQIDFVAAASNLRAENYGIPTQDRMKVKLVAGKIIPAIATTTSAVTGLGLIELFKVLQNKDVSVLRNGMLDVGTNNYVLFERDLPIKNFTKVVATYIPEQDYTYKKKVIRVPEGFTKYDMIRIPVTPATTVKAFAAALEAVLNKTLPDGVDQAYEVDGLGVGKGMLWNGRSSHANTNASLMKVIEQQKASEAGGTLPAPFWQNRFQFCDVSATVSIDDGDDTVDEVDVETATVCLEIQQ
Kind of experiment: Leishmania donovani Ubiquitin Activating Enzyme (LdE1). In kind it is functional. As to conditions: 30 µM.

The target in experiment [3] is AMP-activated protein kinase, AMPK (Homo sapiens) (UniProt P54646+O43741+P54619+Q9UGJ0+Q9Y478+Q13131+Q9UGI9). Kind of experiment: AMP-dependent Kinase enzyme assay. An in vitro enzyme assay that detects ADP turnover that is directly proportional to AMPK activity. This uses naive AMPK that is activated during the assay with MK-8722. In kind it is functional. Conditions: 30 µM.

For experiment [4], the target named is Sialic acid-binding Ig-like lectin 9 (Homo sapiens) (UniProt Q9Y336). The experiment in a line: Hs-Siglec9 ALPHAscreen SOP 20170721. As to conditions: 10 µM. A general note: Bead proximity is the source of the signal in Alpha formats.
For a further experiment, the system named is Trypanosoma cruzi. The experiment in a line: Trypanosoma cruzi phosphomannomutase and mannose-1-phosphate guanylyltransferase assay. Format: functional. As to conditions: 10 µM.
Experiment [5] concerns the target T2, Arginase-2, mitochondrial (Homo sapiens) (UniProt P78540).
T2 sequence (whole entry): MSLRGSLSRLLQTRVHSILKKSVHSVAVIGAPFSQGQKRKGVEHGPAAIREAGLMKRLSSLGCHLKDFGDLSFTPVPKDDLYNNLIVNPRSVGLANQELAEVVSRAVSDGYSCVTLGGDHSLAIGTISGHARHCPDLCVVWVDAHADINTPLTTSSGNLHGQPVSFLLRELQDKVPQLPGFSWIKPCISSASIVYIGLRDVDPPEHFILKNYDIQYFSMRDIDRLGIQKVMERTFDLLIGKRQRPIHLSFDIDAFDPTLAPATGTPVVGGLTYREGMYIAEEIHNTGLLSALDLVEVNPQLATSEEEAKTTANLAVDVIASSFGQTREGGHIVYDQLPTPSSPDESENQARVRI
Kind of experiment: in vitro enzyme assay to detect the production of urea directly proportional to the activity of Arginase II. Note: in the data most compounds retested in dose-response had high values. As to conditions: 33.3 µM. In kind it is functional.

Experiment [6] deals with T3, Proteasome subunit beta (Trypanosoma cruzi) (UniProt O96673).
T3 sequence (whole entry): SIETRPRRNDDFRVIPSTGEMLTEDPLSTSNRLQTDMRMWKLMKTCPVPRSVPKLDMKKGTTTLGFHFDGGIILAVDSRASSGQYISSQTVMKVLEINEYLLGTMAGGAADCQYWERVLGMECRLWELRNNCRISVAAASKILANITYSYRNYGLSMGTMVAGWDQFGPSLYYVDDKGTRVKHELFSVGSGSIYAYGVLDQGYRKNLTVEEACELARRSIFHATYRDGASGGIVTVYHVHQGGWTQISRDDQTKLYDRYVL
Kind of experiment: Trypanosoma cruzi proteasome chymotrypsin-like activity (TcProtChymo) assay. Note: in the data most compounds retested in dose-response had high values. In kind it is functional. Conditions: 9.37 µM.

For the next experiment, the species on record is Homo sapiens. The experiment in a line: To identify inhibition of the IFN signalling (Jak-Stat) pathway via expression of an eGFP reporter gene under the control of an IFN-stimulated response element (ISRE) containing MxA promoter. Format: functional. As to conditions: 30 µM. A general note: A reporter such as luciferase makes a cellular process visible.

Experiment [7] addresses T4, Tyrosyl-tRNA synthetase, putative (Trypanosoma cruzi (strain CL Brener)) (UniProt Q4DSP6).
T4 sequence (whole entry): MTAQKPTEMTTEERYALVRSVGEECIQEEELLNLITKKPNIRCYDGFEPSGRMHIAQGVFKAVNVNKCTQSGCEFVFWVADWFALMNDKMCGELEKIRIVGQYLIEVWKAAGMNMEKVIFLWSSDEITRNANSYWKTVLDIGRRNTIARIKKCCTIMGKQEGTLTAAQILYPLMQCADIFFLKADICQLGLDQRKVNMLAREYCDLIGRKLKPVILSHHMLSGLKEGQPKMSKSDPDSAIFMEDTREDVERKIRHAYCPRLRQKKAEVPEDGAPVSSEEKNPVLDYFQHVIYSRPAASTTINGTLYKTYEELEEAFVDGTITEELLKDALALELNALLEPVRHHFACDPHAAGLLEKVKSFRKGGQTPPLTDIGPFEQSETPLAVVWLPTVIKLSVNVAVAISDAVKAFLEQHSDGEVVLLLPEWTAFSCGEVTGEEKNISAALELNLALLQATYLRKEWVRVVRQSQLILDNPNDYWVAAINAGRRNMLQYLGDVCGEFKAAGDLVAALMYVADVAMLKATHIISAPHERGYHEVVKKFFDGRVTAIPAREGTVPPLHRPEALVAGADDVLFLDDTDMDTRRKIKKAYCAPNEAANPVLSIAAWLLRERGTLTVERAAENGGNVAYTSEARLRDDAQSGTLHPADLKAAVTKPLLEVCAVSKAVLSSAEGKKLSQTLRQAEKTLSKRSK
The experiment in a line: Trypanosoma cruzi tyrosyl tRNA synthetase (TcYRS) _High Tyrosine SOP. Note: in the data most compounds retested in dose-response had high values. In kind it is functional. As to conditions: 30 µM.

Experiment [8] addresses T4, Tyrosyl-tRNA synthetase, putative (Trypanosoma cruzi (strain CL Brener)). The experiment in a line: Trypanosoma cruzi tyrosyl tRNA synthetase (TcYRS) SOP. In kind it is functional. As to conditions: 30 µM.
Experiment [9] deals with Chromo domain-containing protein 1 (Saccharomyces cerevisiae (strain ATCC 204508 / S288c) (Baker's yeast)) (UniProt P32657). The experiment in a line: ScCHD-1 Enzyme Inhibition Assay. Note: in the data most compounds retested in dose-response had high values. Format: functional. Conditions: 30 µM.

Eleven molecules from ChEMBL document CHEMBL3988442, “University of Dundee, Small-Polar-MMV Screening Library” (2021) can be followed below.

For some of these results: Results with a measured potency or affinity are listed apart.

Chain of Protein translocase subunit SecA (Escherichia coli (strain K12)) (P10408 whole entry): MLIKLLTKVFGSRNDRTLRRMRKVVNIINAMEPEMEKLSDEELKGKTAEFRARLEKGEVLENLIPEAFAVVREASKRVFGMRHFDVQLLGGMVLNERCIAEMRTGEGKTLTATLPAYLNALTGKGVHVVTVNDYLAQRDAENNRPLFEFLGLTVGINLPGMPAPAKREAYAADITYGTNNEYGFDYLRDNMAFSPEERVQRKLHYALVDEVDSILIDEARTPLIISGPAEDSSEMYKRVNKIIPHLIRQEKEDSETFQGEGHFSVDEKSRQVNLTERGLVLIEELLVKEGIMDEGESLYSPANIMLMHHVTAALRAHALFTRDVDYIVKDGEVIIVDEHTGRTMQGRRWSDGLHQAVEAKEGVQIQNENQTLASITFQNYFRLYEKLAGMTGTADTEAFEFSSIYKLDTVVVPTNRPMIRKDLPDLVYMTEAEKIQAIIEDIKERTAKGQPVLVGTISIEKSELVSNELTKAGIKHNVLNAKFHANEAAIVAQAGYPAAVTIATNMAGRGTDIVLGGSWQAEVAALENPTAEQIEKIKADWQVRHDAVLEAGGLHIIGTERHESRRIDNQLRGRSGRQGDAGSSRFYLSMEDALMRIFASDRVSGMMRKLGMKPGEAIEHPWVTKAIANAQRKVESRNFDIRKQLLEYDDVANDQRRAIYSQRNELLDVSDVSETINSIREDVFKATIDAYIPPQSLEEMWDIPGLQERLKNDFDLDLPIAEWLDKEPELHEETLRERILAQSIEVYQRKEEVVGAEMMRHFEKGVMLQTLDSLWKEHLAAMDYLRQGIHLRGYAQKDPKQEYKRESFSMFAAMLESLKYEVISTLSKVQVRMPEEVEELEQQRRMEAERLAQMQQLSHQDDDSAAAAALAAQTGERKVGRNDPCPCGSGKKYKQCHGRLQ
Chain of Sialic acid-binding Ig-like lectin 9 (Homo sapiens) (Q9Y336 whole entry): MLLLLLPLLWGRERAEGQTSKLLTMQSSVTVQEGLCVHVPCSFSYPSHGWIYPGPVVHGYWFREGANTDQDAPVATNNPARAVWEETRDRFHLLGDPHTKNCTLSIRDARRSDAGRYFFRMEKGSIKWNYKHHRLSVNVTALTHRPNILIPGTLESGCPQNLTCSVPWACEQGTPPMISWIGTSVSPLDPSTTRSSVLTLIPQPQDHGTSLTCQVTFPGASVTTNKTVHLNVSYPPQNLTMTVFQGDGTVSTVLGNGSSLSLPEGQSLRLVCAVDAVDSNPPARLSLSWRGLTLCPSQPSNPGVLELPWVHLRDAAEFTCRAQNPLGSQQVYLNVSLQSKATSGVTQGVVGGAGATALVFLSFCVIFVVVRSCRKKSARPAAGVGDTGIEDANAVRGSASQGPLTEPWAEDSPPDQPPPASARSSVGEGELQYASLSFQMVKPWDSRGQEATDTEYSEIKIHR
Chain of Chromo domain-containing protein 1 (Saccharomyces cerevisiae (strain ATCC 204508 / S288c) (Baker's yeast)) (P32657 whole entry, the tested form may be a part): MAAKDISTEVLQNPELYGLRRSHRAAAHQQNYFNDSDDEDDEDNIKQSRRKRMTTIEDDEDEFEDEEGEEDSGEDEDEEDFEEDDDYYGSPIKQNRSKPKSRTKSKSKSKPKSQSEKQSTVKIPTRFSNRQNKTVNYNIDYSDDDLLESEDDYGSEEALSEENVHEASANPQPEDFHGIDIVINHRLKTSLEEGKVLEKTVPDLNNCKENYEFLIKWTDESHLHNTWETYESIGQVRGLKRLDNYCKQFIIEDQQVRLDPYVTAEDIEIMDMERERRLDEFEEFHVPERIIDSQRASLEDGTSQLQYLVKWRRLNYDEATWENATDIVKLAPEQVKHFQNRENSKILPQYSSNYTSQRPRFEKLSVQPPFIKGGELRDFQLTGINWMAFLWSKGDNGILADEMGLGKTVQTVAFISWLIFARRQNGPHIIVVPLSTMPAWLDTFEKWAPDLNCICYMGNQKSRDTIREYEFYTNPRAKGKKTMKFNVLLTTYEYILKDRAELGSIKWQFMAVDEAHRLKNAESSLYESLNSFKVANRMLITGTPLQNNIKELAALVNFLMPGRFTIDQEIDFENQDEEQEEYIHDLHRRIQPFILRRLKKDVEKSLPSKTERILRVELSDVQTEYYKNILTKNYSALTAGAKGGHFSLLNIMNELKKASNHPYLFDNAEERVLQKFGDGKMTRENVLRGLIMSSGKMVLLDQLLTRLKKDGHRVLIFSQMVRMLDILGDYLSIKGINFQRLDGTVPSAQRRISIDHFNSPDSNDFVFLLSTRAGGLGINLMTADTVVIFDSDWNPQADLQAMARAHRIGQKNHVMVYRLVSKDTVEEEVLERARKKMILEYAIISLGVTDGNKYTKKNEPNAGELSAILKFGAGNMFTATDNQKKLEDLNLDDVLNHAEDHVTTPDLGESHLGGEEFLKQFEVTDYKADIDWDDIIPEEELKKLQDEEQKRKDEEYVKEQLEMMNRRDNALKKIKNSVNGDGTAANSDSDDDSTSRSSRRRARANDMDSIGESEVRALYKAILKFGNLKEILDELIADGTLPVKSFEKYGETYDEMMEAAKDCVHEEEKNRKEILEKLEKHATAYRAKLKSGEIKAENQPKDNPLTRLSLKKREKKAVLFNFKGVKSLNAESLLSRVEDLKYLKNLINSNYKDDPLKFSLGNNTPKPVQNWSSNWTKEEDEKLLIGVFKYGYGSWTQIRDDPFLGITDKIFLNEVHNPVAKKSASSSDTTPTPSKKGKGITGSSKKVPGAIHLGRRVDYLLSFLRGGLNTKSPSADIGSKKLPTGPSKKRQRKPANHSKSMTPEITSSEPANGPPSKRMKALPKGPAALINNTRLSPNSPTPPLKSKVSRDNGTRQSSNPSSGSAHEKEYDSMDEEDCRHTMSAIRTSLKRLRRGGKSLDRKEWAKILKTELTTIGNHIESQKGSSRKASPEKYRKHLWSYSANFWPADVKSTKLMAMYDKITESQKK

On to `O=C(CC1CCCC1)N1CCCC(c2n[nH]c3nccnc23)C1` (stereo unspecified), for which the Percent Effect in experiment [1] is -2.49%; in [2], 6.76%; in [3] it was 20.4%; in experiment [4], 3.58%; with Trypanosoma cruzi, -2.17%; in experiment [5], 7.66%. Also, the Percent Effect in experiment [6] is 11.2%; in the experiment filed under Homo sapiens, 13.3%; in [7], 3.23%; in experiment [8] it was 16.9%; in experiment [9] it was -9.36%.
On to `CC(=O)N(Cc1ncc(C(C)C)o1)C1CCN(CCn2cccn2)C1` (stereo unspecified), for which the Percent Effect in experiment [1] is 0.67%; in experiment [2], 10.8%; in [3] it was -13.2%; in experiment [4] it was 0.985%; in the experiment with Trypanosoma cruzi, 2.69%; in [5], 0.924%. Besides, the Percent Effect is 18.9% in experiment [6]; -1.48% in the experiment listed under Homo sapiens; 14.8% in [7]; 1.22% in [8]; -4.25% in [9].
For `CC(C)NC(=O)c1nnn(-c2cccc(C(F)(F)F)c2)c1C1CC1`, the Percent Effect was -3.01% in experiment [1]; 15.3% in experiment [2]; -3.96% in [3]; 15.4% in experiment [4]; 5.73% in the experiment with Trypanosoma cruzi; 15.4% in experiment [5]. In addition, the Percent Effect is 22.8% in experiment [6]; 11.4% in the experiment listed under Homo sapiens; 4.21% in experiment [7]; 12.8% in experiment [8]; 77.3% in experiment [9].
For `O=C(NS(=O)(=O)c1cc(Cl)sc1Cl)c1cccc2c1OCCO2`, the Percent Effect in experiment [1] was -8.74%; in experiment [2] it was -11%; in experiment [3] it was 3.09%; in [4], -2.91%; in the experiment with Trypanosoma cruzi, -6.07%; in [5], -1.36%. The Percent Effect in [6] is 13.5%; in the experiment filed under Homo sapiens it was 24.9%; in experiment [7] it was -22.6%; in experiment [8] it was -42.5%; in [9] it was -4.53%.
Turning to `COc1cccc(COCC(=O)N2CCCC(n3ccnc3)C2)c1` (stereo unspecified), the Percent Effect is -4.67% in experiment [1]; 18.9% in [2]; 21.3% in experiment [3]; -4.82% in [4]; -6.13% with Trypanosoma cruzi; 0.802% in [5]. The Percent Effect is 3.06% in experiment [6]; 10.7% in the experiment filed under Homo sapiens; 6.4% in [7]; 11.1% in [8]; -5.14% in experiment [9].
`O=C(CN1CCC(N2CCNC2=O)CC1)NCC(F)(F)F`: the Percent Effect in experiment [1] is -3.52%; in experiment [2], 17.7%; in experiment [3], -4.25%; in experiment [4] it was 3.47%; in the experiment with Trypanosoma cruzi, -2.36%; in experiment [5] it was 4.56%. Moreover, the Percent Effect in experiment [6] is 5%; in the experiment listed under Homo sapiens, 9.87%; in experiment [7], 5.42%; in experiment [8], 13.9%; in experiment [9], -4.76%.
`O=C(Cn1nc(-c2cccs2)ccc1=O)N1CCCCCC1`: the Percent Effect in experiment [1] was -3.74%; in experiment [2], -1.33%; in experiment [3] it was 5.86%; in [4], 8.95%; with Trypanosoma cruzi, 1.77%; in experiment [5] it was -10.4%. The Percent Effect in [6] is 7.21%; in the experiment filed under Homo sapiens, 9%; in [7], 1.06%; in experiment [8], 7.69%; in experiment [9], -3.49%.
As for `CCCc1n[nH]c(C2CN(Cc3nnc(C4CC4)o3)CCO2)n1` (stereo unspecified), the Percent Effect is -3.64% in [1]; 5.06% in [2]; -4.65% in experiment [3]; 2.18% in experiment [4]; 4.25% in the experiment with Trypanosoma cruzi; -1.9% in [5]. Besides, the Percent Effect was -0.409% in [6]; 3.77% in the experiment listed under Homo sapiens; 3.45% in [7]; 8.86% in experiment [8]; -0.679% in [9].
For the molecule `Cc1nc(CN2CCN(C(=O)c3sccc3C3CC3)CC2)cs1`, the Percent Effect in experiment [1] is -2.84%; in experiment [2] it was 0%; in [3], 8.03%; in experiment [4], 9.39%; in the experiment on Trypanosoma cruzi, -0.49%; in experiment [5], 3.16%. Further, the Percent Effect in [6] was 3.48%; in the experiment listed under Homo sapiens, -10.3%; in [7], -2.86%; in experiment [8], -2.35%; in experiment [9], -13.7%.
`CN(CC1(O)CCCN(CCC2CCCCC2)C1=O)C1CCOCC1` (stereo unspecified): the Percent Effect in experiment [1] was -5.39%; in experiment [2], 10.7%; in [3] it was -4.88%; in experiment [4], 15.6%; in the experiment with Trypanosoma cruzi, 7.5%; in experiment [5], 6.77%. Further, the Percent Effect in [6] is 6.8%; in the experiment listed under Homo sapiens, 6.58%; in [7], 4.92%; in [8] it was 13.6%; in experiment [9], -3.45%.
Consider `Cc1n[nH]c(C)c1-c1cnc(CC2CCN(C)C2)cn1` (stereo unspecified), for which the Percent Effect is -1.87% in experiment [1]; 2.67% in experiment [2]; 9.74% in experiment [3]; 4.94% in experiment [4]; 3.94% in the experiment with Trypanosoma cruzi; -3.5% in experiment [5]. For the same molecule, the Percent Effect was 0.793% in experiment [6]; -2.19% in the experiment filed under Homo sapiens; 4.25% in experiment [7]; 6.41% in experiment [8]; -1.01% in experiment [9].
